Experimental data taken from ChEMBL document CHEMBL1157539, “Thousands of chemical starting points for antimalarial lead identification” (Nature, 2010).

Tested on: HepG2
Test: GSK_TCMDC: Percent inhibition of human HepG2 cell line. Test compounds present at 10uM.
Type: functional

SMILES	Inhibition [%]
O=C(NCCN1Cc2ccccc2C1=O)c1ccc(Oc2ccc(C(=O)NCCN3Cc4ccccc4C3=O)cc2)cc1	27
O=C(Cc1cccnc1)Nc1cccc(-c2cccc(-c3nc4cc(C(F)(F)F)ccc4[nH]3)c2)c1	42
CCCCCC(NCCCC)c1ccc(OCCOc2ccc(C(CCCCC)NCCCC)cc2)cc1.Cl (stereo not drawn)	99
COC(=O)c1cccc(CNCc2ccc(-c3ccc(-c4nc5cccc(C)c5[nH]4)s3)cc2)c1.O=C(O)C(F)(F)F	3
O=C(NC1CC1)c1cnc(N2CCC(COc3cccc(F)c3)CC2)c(Cl)c1	1
Cc1cccc(CNc2nc(C)cc(N[C@@H](Cc3ccccc3)C(=O)NCCOc3ccccc3)n2)c1.O=C(O)C(F)(F)F	28
COC(=O)c1cc(OC2CCOC2=O)cc2c1OC(C)(C)O2 (stereo not drawn)	6
NC1=NC(c2ccccc2)(c2ccccc2)C(=O)N1Cc1ccc(-c2cccnc2)cc1.O=CO	15
O=C(/C=C/c1ccc(Cl)c(Cl)c1)NCCCCCN1CCN(C(=O)Nc2ccc(C(F)(F)F)cc2)CC1	26
CCSc1nnc(C2CCCN(CC(=O)Nc3cc(C(F)(F)F)ccc3Cl)C2)n1CC (stereo not drawn)	0
COC(=O)c1ccccc1COc1ccc(CC2(NC(=O)[C@H](Nc3ccc(C#N)c4ccccc34)C(C)(C)C)CCCC2)cc1	1
COCCOc1ccc(Nc2nccc(-c3c(-c4cccc(NC(=O)c5c(F)cccc5F)c4)nn4ccccc34)n2)cc1F	62
CC(=O)N(Cc1nc(-c2cc(Cl)c(Cl)s2)cs1)c1c(C)cccc1C	5
